From ChEMBL document CHEMBL3433997, “St. Jude Leishmania screening dataset” (2016)

Assays:
Type in all cases: functional
[1] = molecular target: Solute carrier family 2, facilitated glucose transporter member 1 (Homo sapiens) (UniProt P11166); test: ST_JUDE_LEISH: Cytotoxicity at 2uM final concentration against transgenic Leishmania Mexicana promastigotes LmGLUT1 that are glucose transport deficient and complemented with the human glucose transporter GLUT1. Activity is measured by DNA content using SYBR green in vitro
[2] = molecular target: Hexose transporter 1 (Plasmodium falciparum) (UniProt O97467); test: ST_JUDE_LEISH: Cytotoxicity at 2uM final concentration against transgenic Leishmania Mexicana promastigotes LmPfHT that are glucose transport deficient and complemented with the Plasmodium falciparum hexose transporter. Activity is measured by DNA content using SYBR green in vitro
[3] = molecular target: Glucose transporter (Leishmania mexicana) (UniProt O61059); test: ST_JUDE_LEISH: Cytotoxicity at 2uM final concentration against transgenic Leishmania Mexicana promastigotes LmGT2 that are glucose transport deficient and complemented with the L. Mexicana glucose transporter 2. Activity is measured by DNA content using SYBR green in vitro

Chain of Solute carrier family 2, facilitated glucose transporter member 1 (Homo sapiens) (P11166 whole entry): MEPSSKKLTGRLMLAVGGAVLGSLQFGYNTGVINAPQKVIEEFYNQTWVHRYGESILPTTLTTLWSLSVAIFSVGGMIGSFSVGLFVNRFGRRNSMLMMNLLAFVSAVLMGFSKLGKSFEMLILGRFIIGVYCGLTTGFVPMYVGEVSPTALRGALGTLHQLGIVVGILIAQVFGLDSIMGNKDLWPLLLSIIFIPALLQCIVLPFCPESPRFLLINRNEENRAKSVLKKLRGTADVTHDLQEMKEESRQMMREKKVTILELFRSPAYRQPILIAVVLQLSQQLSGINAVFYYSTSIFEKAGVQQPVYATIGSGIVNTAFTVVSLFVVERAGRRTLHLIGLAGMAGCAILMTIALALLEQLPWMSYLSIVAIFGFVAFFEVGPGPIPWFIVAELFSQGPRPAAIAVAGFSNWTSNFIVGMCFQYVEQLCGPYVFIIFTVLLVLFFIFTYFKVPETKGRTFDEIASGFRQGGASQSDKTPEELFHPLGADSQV

Row | SMILES | inhibition [1] [%] | inhibition [2] [%] | inhibition [3] [%]
1 | COc1cccc2cc(C(=O)N[C@@H](CC(C)C)C(=O)N[C@H](C=NN3CCOC3=O)Cc3ccccc3)oc12 | -0.71 | 0.23 | -0.91
2 | Cc1cc(N2CCCC2)nc(Nc2ccc(NC(=O)C(C)C)cc2)n1 | 5.62 | 2.73 | -6.48
3 | NCC1CCCN1Cc1ccc(-c2ccc(-c3nc4cc(C(F)(F)F)ccc4[nH]3)cc2)cc1 (configuration not stated) | 3.73 | 1.2 | 1.46
4 | COc1ccc(-n2ccnc2SCC(=O)Nc2cccc(C(F)(F)F)c2)c(OC)c1 | 0.63 | 0.74 | -0.9
5 | CCOC(=O)c1ccc(-c2cnoc2-c2cc(CC)c(OC)cc2O)o1 | -0.08 | 1.08 | 1.38
6 | O=C(/C=C/c1ccc(Cl)c(Cl)c1)NCCCCCN1CCC(CCNC(=O)/C=C/c2cc(C(F)(F)F)ccc2F)CC1 | -4.09 | -2.42 | 2.28
7 | O=C(/C=C/c1ccc(Cl)c(Cl)c1)NCCCCCN1CCC(C(=O)Nc2ccc3c(c2)OCO3)CC1 | 6.29 | 5.08 | 5.17
8 | Cc1ccc(NC(=O)c2cccc(CN3CCCN(Cc4cccc(O)c4)CC3)c2)cc1C | 4.69 | 3.38 | 4.38
9 | CCN1CCN(c2cc(C)c3cc(NC(=O)c4ccc(C(C)(C)C)cc4)ccc3n2)CC1 | -0.6 | 2.13 | 1.59
10 | CN(C)CCC1CCCc2ccc(NC(=O)Nc3cccc(Cl)c3Cl)cc21 (configuration not stated) | 1.81 | 2.38 | 1.03
11 | FC(F)(F)c1ccc2[nH]c(-c3cccc(-c4cccc(CNCC5CCCO5)c4)c3)nc2c1 (configuration not stated) | 4.7 | 3.63 | 3.26
12 | CCN(c1ccc(F)cc1)S(=O)(=O)c1cc(Br)cc2c1N(C(=O)C1CC1)CC2 | 0.4 | 1.32 | 3.74
13 | CC1(C)NC(N)=NC(=N)N1OCCCNC(=O)c1ccc(C(=O)NCCCON2C(=N)N=C(N)NC2(C)C)cc1 | 0.28 | 0.77 | 1.51
14 | CCC(CC)(Cc1ccccc1)NC(=O)[C@H](CC(C)C)Nc1ccc(C#N)c2ccccc12 | 13.3 | 10.4 | 10.7
15 | O=C1NC(=O)C(c2cccc(NC(=O)c3ccncc3)c2)=C1c1ccccc1 | 1.05 | 1.65 | -4.34
16 | Cn1cncc1CNCc1ccc(-c2cccc(-c3nc4ccccc4[nH]3)c2)cc1 | -1.06 | -1.22 | -4.84
17 | O=C(/C=C/c1ccc(Cl)c(Cl)c1)NCCCCCN1CCC(NC(=O)Nc2ccc(Cl)cc2F)CC1 | 2.9 | 1.84 | 2.48

Row | SMILES | inhibition [1] [%] | inhibition [2] [%] | inhibition [3] [%]
18 | CN(CC(=O)Nc1cc(C(F)(F)F)ccc1-n1cncn1)Cc1nc2ccccc2s1 | 2.07 | 2.69 | 5.21
19 | Cc1ccc2[nH]c3c(NCCCN4CCOCC4)ncnc3c2c1 | 7.43 | -2.37 | 0.92
20 | OCCN1CCN(Cc2cccc(-c3ccc(-c4nc5cc(C(F)(F)F)ccc5[nH]4)cc3)c2)CC1 | 5.08 | 3.3 | 2.62
21 | CC(C)(C)c1ccc(CN2CCC(CNC(=O)c3cc(-c4cccc(F)c4)cs3)C2)cc1 (configuration not stated) | 4.3 | 4.53 | 4.16
22 | Cc1nc2ccc3ccc(CNc4ccc(C(=O)CC(CCC(=O)O)C(=O)O)cc4)cc3c2c(=O)[nH]1 (configuration not stated) | -0.57 | -1.01 | -0.36
23 | CN(C)C(=O)n1cnc(S(=O)(=O)N(C)c2ccc(Cl)cc2)n1 | 5.67 | 6.99 | 4.38
24 | Cn1cncc1C(=O)Nc1cccc(-c2csc(-c3nc4ccccc4[nH]3)c2)c1 | 2.44 | 3.44 | 2.3
25 | COc1ccccc1CCNc1nc(C)cc(NCCC(=O)Nc2ccccc2)n1 | 1.82 | 2.34 | 1.43
26 | CCN(CC)CCN(Cc1ccc(-c2ccc(C(F)(F)F)cc2)cc1)C(=O)Cn1c(CCc2cccc(F)c2F)c(C)c(=O)c2ccccc21 | 1.84 | 1.5 | 3.04
27 | c1cc(CNC2Cc3ccccc3C2)cc(-c2cnc(N3CCNCC3)nc2)c1 | 0.76 | 2.77 | 1.2
28 | Cn1cncc1C(=O)Nc1cccc(-c2ccc(-c3nc4cc(F)ccc4[nH]3)s2)c1 | 3.18 | 3.3 | -0.1
29 | CCN(CC)CCNC(=O)c1ccc(NC(=O)c2oc3c(Cl)cccc3c2C)cc1 | 12.1 | 8.3 | 7.44
30 | O=[N+]([O-])c1ccc(CNCCCCCCNCc2ccc([N+](=O)[O-])c3ccccc23)c2ccccc12 | 2.24 | 0.87 | 7.99
31 | O=C(/C=C/c1ccc(Cl)c(Cl)c1)NCCCCCN1CCCC(CNC(=O)/C=C/c2ccccc2)C1 (configuration not stated) | -0.59 | -0.44 | -0.59
32 | CN1CCCN(c2ccnc3cc4c(cc23)N(C(=O)c2ccc(Cl)cc2)CC4)CC1 | 13.4 | 12.5 | 16.1
33 | CNCc1ccc2nc(-c3coc(Cc4cc(Cl)ccc4OCC(C)C)n3)[nH]c2c1 | 6.56 | 4.9 | 3.77
34 | Cc1ccc(C(=O)Nc2ccc(F)cc2)cc1-c1nc(NC2CC(C)(C)NC(C)(C)C2)nc2c1ccc(=O)n2-c1c(F)cccc1F | 4.77 | 3.62 | 2.81
